In PubChem BioAssay (NCI):
About 83,000 compounds went through this panel and 20% of them were active in at least one assay; those are over-represented in the sample as a whole.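 Values shown are percent growth following 48 h exposure of cells in 96-well plates to a single concentration of compound; below 10 was considered active.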 Calls of active or inactive are those of the source.

What follows are compounds tested on HL-60(TB) leukemia (assay: NCI-60 one-dose screen, 48 h (100 = growth as untreated, 0 = no growth, -100 = all killed)). Conditions: 10 µM unless noted.

Row | SMILES | growth
1 | CCCCCCCCCCCCCCCCCN | 95.9% (inactive)
2 | Brc1cnc2[nH]cc(-c3nnc(-c4ccccc4)o3)c2c1 | 94.5% (inactive)
3 | C#CC#CC#CC#CC#CC#CC#CC#CC[C@@H]1OC[C@H](COC(=O)O[C@@H](C(=O)O[C@H]2C[C@@]3(O)[C@@H](OC(=O)c4ccccc4)[C@@H]4[C@]5(OC(C)=O)CO[C@@H]5C[C@H](O)[C@@]4(C)C(=O)[C@H](OC(C)=O)C(=C2C)C3(C)C)[C@@H](NC(=O)c2ccccc2)c2ccccc2)O1 | 6.04% (active)
4 | CC(=O)c1cccc(N(C)S(=O)(=O)c2ccc(C)cc2)c1 | 88.8% (inactive)
5 | C/C(=N/N=C(N)N)c1ccc(N)cc1 | 60.1% (inactive)
6 | NS(=O)(=O)c1ccc(CCn2c(SCC(=O)N/N=C/c3cccnc3)nc3ccccc3c2=O)cc1 | 80.4% (inactive)
7 | COC(=O)C(Cc1ccccc1)n1cc(COc2nc(Cl)nc(Nc3ccc(Cl)cc3)n2)nn1 (stereo not drawn) | 72.2% (inactive)
8 | COc1ccc(-c2nc(N/N=C/c3cccc(Br)c3)nc(N3CCOCC3)c2C#N)cc1 | 10.7% (inactive)
9 | Cc1ccc(N)c(O)c1 | 128% (inactive)
10 | COc1cc(C2CC(=O)Nc3c2c(C)nn3-c2nc3ccccc3[nH]2)cc(OC)c1O (stereo not drawn) | 43.7% (inactive)
11 | CCN(CC)c1ccc(/C=N\NC(=O)/C=C/C=C/c2ccc3c(c2)OCO3)c(O)c1 | 2.66% (active)
12 | Brc1cccc(-c2cc(-c3ccc4c(c3)OCCO4)[nH]n2)c1 | 12.3% [25 µM] (inactive)
13 | COc1cc2c(cc1-c1c(C)noc1C)ncc1nc(C3CCCCC3)n([C@@H](C)COC(F)F)c12 | 17.4% (inactive)
